Assay results published in PubChem BioAssay AID463188 (University of Pittsburgh Molecular Library Screening Center, 2010).
Screen size: about 1,300 compounds; about 360 (28%) were called active.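 The calls were made as follows: active = average inhibition of at least 50%, with Z-scores no higher than 3 in both the phospho-tyrosine peptide and fluorescence counterscreens; inactive = the rest.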 Only a sample is shown.

Key:
[1] = retest of Hck:Nef kinase inhibitor hits, confirmation, biochemical, Z-Lyte FRET, 384-well, p-Tyr peptide counterscreen (AID 463188); conditions: Recombinant Hck-YEEI:Nef, Z-Lyte FRET kinase assay; measured here: p-Tyr peptide counterscreen; at 10 µM
[2] = biological target: Tyrosine-protein kinase HCK (Homo sapiens) (UniProt P08631); experiment: as above; conditions: Recombinant Hck-YEEI:Nef, Z-Lyte FRET kinase assay; at 10 µM; stronger effect = higher value
Sequence of Tyrosine-protein kinase HCK (Homo sapiens) (P08631 whole entry, looked up): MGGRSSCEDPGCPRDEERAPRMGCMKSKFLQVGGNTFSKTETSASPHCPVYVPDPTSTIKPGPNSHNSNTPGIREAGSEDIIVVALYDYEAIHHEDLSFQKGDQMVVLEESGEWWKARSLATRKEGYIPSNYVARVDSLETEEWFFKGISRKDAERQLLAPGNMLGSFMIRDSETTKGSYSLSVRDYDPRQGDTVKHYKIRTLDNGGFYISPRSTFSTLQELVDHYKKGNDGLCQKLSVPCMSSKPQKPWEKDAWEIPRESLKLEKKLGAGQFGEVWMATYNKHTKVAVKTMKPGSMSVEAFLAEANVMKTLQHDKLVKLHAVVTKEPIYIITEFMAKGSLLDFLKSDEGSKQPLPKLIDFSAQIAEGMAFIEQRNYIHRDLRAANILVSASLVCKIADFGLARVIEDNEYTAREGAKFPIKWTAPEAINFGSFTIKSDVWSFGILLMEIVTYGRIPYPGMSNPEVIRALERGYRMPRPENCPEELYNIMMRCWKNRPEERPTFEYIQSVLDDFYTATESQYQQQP

SMILES	z-score [1]	inhibition [2]	inhibition [1]
COCCCn1c(-c2cccs2)nc2nc3ccccc3nc21	–	–	61.4
Cc1ncc(CC(=O)n2cc(C(=O)c3cc(Cl)ccc3O)cn2)s1	-1.16	75% (active)	–
CCOc1ccc(-c2nc(N)ncc2-c2ccccc2OC)c(O)c1	-1.74	63.2% (active)	–
C=C(C)COc1ccc(-c2nc(N)ncc2-c2ccccc2OC)c(O)c1	-0.555	55.8% (active)	–
Cc1ccc(-c2cc(C(=O)NCc3cn(C)nc3C)c3cc(Br)ccc3n2)cc1	-0.98	46.1% (inactive)	–
COC/C=C/C1=CC2=CC(=O)C(C)(OC(=O)CCC(=O)OC)C(=O)C2=CO1 (configuration not stated)	-0.884	43.8% (inactive)	–
CCCn1c(=NC(C)=O)c(C(=O)OCC)cc2c(=O)n3ccccc3nc21	85.9	33.1% (inactive)	–
CCCCN(CCCC)CC(O)Cn1c2ccccc2c(=O)c2ccccc21 (configuration not stated)	–	–	80.9
O=C(CSc1cccc2cccnc12)N/N=C/c1cccnc1	-0.0644	36.9% (inactive)	–
O=C(Nc1ccncc1)c1cc(-c2ccccn2)nc2ccc(Br)cc12	0.0526	76.4% (active)	–
Cc1cccn2c(=O)c3cc(C#N)c(=O)n(CCCN4CCOCC4)c3nc12	–	–	248
Oc1c(Cl)cc(Cl)c(Cl)c1Cc1c(O)c(Cl)cc(Cl)c1Cl	-1.64	12.2% (inactive)	–
Cc1cc(OC(=O)c2ccccc2Cl)ccc1N1C(=O)CCC1=O	0.0636	11.5% (inactive)	–
O=C(Nc1ccc(S(=O)(=O)Nc2nccs2)cc1)c1cc(-c2ccncc2)nc2ccccc12	-0.658	65.3% (active)	–
O=C1Oc2ccccc2C(=O)/C1=C/c1ccccc1O	-0.0667	30.1% (inactive)	–
COc1cccc(C(=O)c2cc3ccc(O)cc3oc2=O)c1	–	–	51.8
c1ccc(CSc2nnc(-c3ccco3)c(-c3ccco3)n2)cc1	0.442	26.4% (inactive)	–
O=[N+]([O-])c1cc(Cl)cc(/C=N/NC(=S)Nc2cc(S(=O)(=O)N3CCOCC3)ccc2Cl)c1O	-0.299	63.6% (active)	–
Cc1cc(/C=N/Nc2ccc([N+](=O)[O-])cn2)c(C)n1-c1cccc(C(=O)O)c1	0.131	38.5% (inactive)	–
Clc1ccc2c(c1)C1=C(C(c3ccncc3)O2)C(c2ccc(Br)cc2)n2ncnc2N1 (configuration not stated)	1.34	92.8% (active)	–
CC(C)n1cnc2c(Nc3cccc(Cl)c3)nc(N(CCO)CCCO)nc21	-1.42	92.6% (active)	–
COc1cccc(CNC(=O)CCC2CCCN(Cc3ccc(OC(F)F)cc3)C2)c1 (configuration not stated)	0.273	13.3% (inactive)	–
CC(=O)Oc1ccc2c(C)c(CC(C)O)c(=O)oc2c1 (configuration not stated)	–	–	122
O=C(O)CCn1cc(/C=C/C(=O)c2ccc(Cl)cc2)c(-c2cccc(Br)c2)n1	-0.131	24.8% (inactive)	–
CCN(CC)c1ccc2cc(C(=O)O)c(=O)oc2c1	–	–	180

SMILES	z-score [1]	inhibition [2]	inhibition [1]
COC(=O)c1ccc(OCC(O)CN(CCO)CC(O)Cn2ccc3ccccc32)cc1 (configuration not stated)	3.64	-1.67% (inactive)	–
COC(=O)C1=CN(Cc2ccc(OC)c(OC)c2)C=C(C(=O)OC)C1c1cccs1	–	–	22.9
OC(c1nnc(-c2ccccc2)o1)c1cccs1 (configuration not stated)	-1.39	19.9% (inactive)	–
N#Cc1c(-c2cccs2)nc(SCC(=O)c2ccc(Br)cc2)[nH]c1=O	-2.14	54.2% (active)	–
CCn1c(=O)c2cc(C(=O)Nc3cccc(C(C)=O)c3)sc2c2ccccc21	0.522	30.2% (inactive)	–
O=C(NNC(=O)c1csc(-c2cccnc2)n1)Nc1ccc(Cl)cc1	-0.478	11.4% (inactive)	–
Cc1cccc(-[n+]2c(-c3cccc(Br)c3)[nH]c3nc4ccccc4nc32)c1	-0.694	13.5% (inactive)	–
Cc1ccc(/C=C/C(=O)Nc2ccc([N+](=O)[O-])c(NC(=O)/C=C/c3ccc(C)o3)c2)o1	-2.13	51.4% (active)	–
CCOc1ccccc1C1C(C(=O)OC)=CN(C)C=C1C(=O)OC	–	–	41.6
CCn1c(=N)c(C(=O)NCCCOC)cc2c(=O)n3cccc(C)c3nc21	–	–	192
Cc1cc(C)c2nc(-c3cccnc3)cc(C(=O)Nc3ccc(S(=O)(=O)Nc4onc(C)c4C)cc3)c2c1	-1.22	40.5% (inactive)	–
CN(C)S(=O)(=O)c1cccc(-c2nn(-c3ccccc3)cc2/C=C2\SC(=S)N(CC(=O)O)C2=O)c1	-1.38	38.1% (inactive)	–
COc1ccc(C(=O)n2nc(-c3ccc(Cl)cc3)nc2N)cc1OC	3.28	2.06% (inactive)	–
Cc1ccc(SC(CC(=O)c2ccc(C(C)(C)C)cc2)C(=O)O)cc1 (configuration not stated)	-0.516	20.8% (inactive)	–
CN(C(=O)COC(=O)c1cc(-c2ccco2)nc2ccccc12)C1CCS(=O)(=O)C1 (configuration not stated)	0.38	49.5% (inactive)	–
O=C(NCc1ccccc1)C1CCCN(c2nc3ccsc3c(=O)s2)C1 (configuration not stated)	2.05	18.7% (inactive)	–
O=[N+]([O-])c1cccc(Nc2c3ccccc3nc3ccccc23)c1	0.872	9.19% (inactive)	–
Cc1ccc(-n2c(=O)c(C#N)cc3c(=O)n4ccccc4nc32)cc1C	–	–	15.8
CN(CC(=O)Nc1cccc(F)c1)CC(=O)Nc1cccc([N+](=O)[O-])c1	-0.0694	62.1% (active)	–
CC(C)(C)OC(=O)NCCCCCC(=O)N/N=C/c1coc2ccccc2c1=O	-0.798	80.9% (active)	–
COC(=O)Cc1cc(=O)oc2c(C)c(O)ccc12	–	–	94.6
O=C(Cc1ccccc1)Nc1cccc(C(=O)N/N=C/c2ccco2)c1	-0.994	30% (inactive)	–
COc1ccc(N=Cc2c(O)[nH]c3ccccc23)cc1OC	2.53	67.3% (active)	–
Cc1ccc(S(=O)(=O)c2c(N)n(C)c3nc4ccccc4nc23)cc1	15.1	51.3% (inactive)	–
